TDP1 block: TDP1 (human) enzyme inhibition; Q9NUW8; recombinant TDP1, AlphaScreen DNA substrate cleavage; Potency, µM (series often up to 130 µM), usual class: inhibitors; 350,000 compounds, 0.28% hits; AID 485290; further: nearly all actives have a fitted effect of over 40% in size
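Enzyme-compound mixtures sat 15 min at room temperature, followed by a 5 min reaction with 15 nM final substrate and 10 min with AlphaScreen beads. Recombinant human Tdp1 was used at 1 nM final.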
TDP1 cell noCPT: qHTS for Inhibitors of human tyrosyl-DNA phosphodiesterase 1 (TDP1): qHTS in cells in absence of CPT | DT40 Tdp1-/- hTDP1 cells, no CPT, ATP luminescence, 48 h | Potency, µM (highest dose often 46.2 µM), hits mostly inhibitors | 420,000 compounds, 15% hits; further: nearly all actives have a fitted effect of over 55% in size
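Camptothecin absent (DMSO only). Human TDP1-complemented DT40 knockout cells, 400 cells/well, 37 °C for minimum 48 hr; ATP measured via CellTiter-Glo, 30 min dark incubation, luminescence.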
Six1-Eya2 inh: blocks human Six1 binding to Eya2. AID 651725. activity change, % (concentration not given with the values). 360,000 compounds, 0.56% hits. AlphaScreen GST-Six1/His-Eya2 binding, biochemical; stronger effect = lower value. Q15475+O00167; in the data active means activity change below about -65%; inconclusive means mostly about -30% to -63%
Target sequence (O00167 whole entry, looked up): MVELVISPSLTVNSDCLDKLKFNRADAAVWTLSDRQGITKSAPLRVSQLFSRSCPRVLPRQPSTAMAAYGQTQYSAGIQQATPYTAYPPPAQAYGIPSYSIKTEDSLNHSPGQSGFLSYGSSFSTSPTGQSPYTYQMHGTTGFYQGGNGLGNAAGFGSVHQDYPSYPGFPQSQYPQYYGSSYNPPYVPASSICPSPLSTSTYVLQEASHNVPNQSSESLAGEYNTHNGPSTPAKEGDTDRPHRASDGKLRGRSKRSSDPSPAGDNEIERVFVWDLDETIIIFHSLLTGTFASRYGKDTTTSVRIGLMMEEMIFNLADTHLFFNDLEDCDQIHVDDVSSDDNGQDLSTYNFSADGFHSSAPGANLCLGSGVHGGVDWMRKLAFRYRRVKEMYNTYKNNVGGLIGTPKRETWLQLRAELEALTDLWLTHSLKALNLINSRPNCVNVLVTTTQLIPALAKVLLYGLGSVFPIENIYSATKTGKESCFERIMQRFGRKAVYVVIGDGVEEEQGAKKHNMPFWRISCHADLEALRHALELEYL
Target sequence (Q15475 whole entry, looked up): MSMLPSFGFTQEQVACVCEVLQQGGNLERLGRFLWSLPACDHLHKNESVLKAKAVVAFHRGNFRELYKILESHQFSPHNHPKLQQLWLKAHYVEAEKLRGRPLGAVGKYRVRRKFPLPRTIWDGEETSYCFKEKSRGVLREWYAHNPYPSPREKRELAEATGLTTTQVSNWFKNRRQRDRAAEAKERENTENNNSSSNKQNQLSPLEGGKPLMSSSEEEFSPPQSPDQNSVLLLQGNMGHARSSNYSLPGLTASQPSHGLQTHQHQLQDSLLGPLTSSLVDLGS
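GST-Six1 + His-Eya2 (5X stock: 250/500 nM); Tris pH 8.0, 300 mM NaCl, 0.05% BSA, 0.02% Tween 20; GSH donor/Ni acceptor beads; 1 h 37 °C dark; AlphaScreen readout.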
IL1B secr inh: blocks inflammasome-driven IL-1 beta release; activity change, % at 57.5 µM; AID 743279; THP-1 LPS/ATP IL-1B secretion, AlphaLISA, 16 h; stronger effect = lower value; 360,000 compounds, 4.7% hits; in the data active means activity change below about -50%; inconclusive means mostly about -30% to -49%
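THP-1 cells pretreated 1 hr with compounds (up to 57.5 uM final), then stimulated with LPS (250 ng/mL final) plus ATP (1.25 mM final); secreted IL-1B measured by AlphaLISA after 16 hr, decreased signal indicating inhibition.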
TDP1 cell CPT: growth inhibition of DT40 Tdp1-/-;hTDP1 cells with camptothecin (screen for TDP1 inhibitors). Potency, µM (series often up to 46.2 µM), actives largely listed as inhibitors. chicken DT40 Tdp1-/-;hTDP1 cells + 20 nM CPT, ATP luminescence, 48 h. 420,000 compounds, 12% hits. AID 686979; further: nearly all actives have a fitted effect of over 55% in size
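Cell growth measured by CellTiter-Glo luminescence after a minimum 48 h, 37 C compound exposure with 20 nM CPT in Tdp1-knockout DT40 cells stably expressing hTDP1, seeded 400/well; qHTS titration format.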
CtBP-E1A inh: blocks the CtBP interaction with E1A | activity change, % (no concentration beside the values) | 340,000 compounds, 0.49% hits | AID 651724 | AlphaScreen GST-E1A/His-CtBP binding, 1536-well; stronger effect = lower value; in the data active means activity change below about -65%; inconclusive means mostly about -30% to -63%
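GST-E1A and His-tagged CtBP (125 nM each as 5X stock) were preincubated with pin-transferred compound for 2 h at 37 °C in the dark, then glutathione donor and nickel acceptor beads were added for 1 h before AlphaScreen reading.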
Hits are given with their value; – = inactive; ? = inconclusive; · = no result shown; [ ] = dose if it differs, or a comment. Only some compounds are listed: those with a hit (about 18% of all), similar ones and a draw of the others. Unless noted, the call rests on the fitted dose curve; in most records, active means well fitted curve in the direction sought with a large enough effect; inconclusive means small, poorly fitted or top-dose-only effect, or another doubt; inactive means no such curve, though single readings can be large; an effect the other way counts as inactive or inconclusive.

SMILES	TDP1 block	TDP1 cell noCPT	Six1-Eya2 inh	IL1B secr inh	TDP1 cell CPT	CtBP-E1A inh
Cc1nn(-c2ccccc2)c(C)c1/C=N/NC(=O)c1cc(C23CC4CC(CC(C4)C2)C3)[nH]n1	–	?	–	–	?	–
CCCc1cc(=O)[nH]c(-n2[nH]c3c(c2=O)CCCC3)n1	–	21µM	?	–	16µM	–
COc1ccc(Cl)cc1N1CCN(CCNC(=O)Nc2ccccc2C)CC1	–	–	–	-77	–	–
Cc1cc(Cl)ccc1OCC(=O)NC(=S)Nc1ccc(Cl)cn1	–	–	–	–	–	–
O=C(Nc1ccc(F)c([N+](=O)[O-])c1)C(=O)c1c(O)[nH]c2ccccc12	–	13µM	–	–	18µM	–
COc1cc(C2SCC(=O)N2c2nnc(C34CC5CC(CC(C5)C3)C4)s2)cc(OC)c1OC (stereo not drawn)	–	?	–	-55	18µM	–
Cc1ccc(C(C)C)c(OCC(=O)Nc2cccc(NC(=O)c3ccco3)c2)c1	–[12.3 µM]	20.6µM	·	·	?	·
O=C(Nc1cccnc1)c1ccc(N2CCCC2)c([N+](=O)[O-])c1	–	–	–	–	–	–
O=C(C1CCCN(c2ncnc3c2nc2n3CCCCC2)C1)N1CCCCC1 (stereo not drawn)	–	?	–	–	?	–
O=C(Nc1ccc2c(c1)OCO2)c1ccc(CN2CCOCC2)cc1	–	–	–	–	–	–
Nc1c(C(=O)NCc2ccco2)sc2nc3c(cc12)C(=O)CCC3	–	?	–	–	–	–
CC(=O)c1cccc(NC(=O)CCc2nc3sc4c(c3c(=O)[nH]2)CCCC4)c1	–	13µM	–	–	?	–
O=C(c1cc(C(=O)NCCc2ccccc2)c(=O)n(CCc2ccccc2)c1)c1cc(Cl)ccc1O	–	15µM	–	–	?	–
COc1ccc(CNC(=O)CN(c2ccc(C)cc2)S(=O)(=O)c2c(C)n[nH]c2C)cc1	–	?	·	·	–	·
CCN(CC)CC1C(=O)N(c2ccc(OC)cc2)C1c1ccccc1 (stereo not drawn)	·	?	–	–	–	–
Fc1ccc(C2CC(c3ccco3)n3ncnc3N2)cc1 (stereo not drawn)	–	–	–	–	–	–
O=S(=O)(c1cc(C(F)(F)F)ccc1Cl)N1CCN(c2ncnc3ccccc23)CC1	–	2.1µM	–	–	2.1µM	–
Cc1c(C(=O)c2ccc(F)cc2F)c2ccccn2c1CCC#N	–[0.0935 µM]	–	–	–	–	–
O=C(CCNC(=O)c1ccc(Cl)cc1)NCc1cccc(C(F)(F)F)c1	–	–	–	–	–	–
COc1ccc(-c2ccc(CN3C(C(C)C)C(=O)N(Cc4cn(CCC5OCCCO5)nn4)CCS3(=O)=O)cc2)cc1OC (stereo not drawn)	·	?	–	–	?	–
COc1ccc(CNc2ncncc2-c2ccoc2)c(OC)c1	·	?	·	·	23µM	·
COc1ccc(-c2csc(C(O)c3ccc(OC)cc3)n2)cc1 (stereo not drawn)	·	?	–	–	?	–
CCOC(=O)N1CCN(C(=O)c2cc3n(n2)C(C(F)(F)F)CC(c2ccc4c(c2)OCO4)N3)CC1 (stereo not drawn)	–	14.6µM	–	–	?	–
Cc1cc(NC(=O)CSCc2ccccc2)no1	–	–	–	–	–	·
Cc1onc(-c2c(Cl)cccc2Cl)c1C(O)c1ccc(F)cc1 (stereo not drawn)	·	–	–	–	–	–
SMILES	TDP1 block	TDP1 cell noCPT	Six1-Eya2 inh	IL1B secr inh	TDP1 cell CPT	CtBP-E1A inh
COc1cccc(NC(=O)c2oc3ccccc3c2NC(=O)c2ccc(C(F)(F)F)cc2)c1	–	?	·	·	?	·
Cc1ccc(/C=N/NC(=O)c2cc3c(ccc4ccccc43)o2)o1	–	?	–	-61	?	–
Cc1ccccc1N1CCN(Cc2c(C#N)c3ccccc3n2C)CC1	–	?	–	–	18µM	–
O=C(Cn1c(CC(=O)N2CCCC2)nc2ccccc21)NCc1ccccc1	–	–	–	–	–	–
C=CCOc1ccccc1CN1CCC(CO)(CCOc2ccccc2)CC1	–	18µM	–	?	?	–
COc1cc(Cl)c(C)cc1NC(=O)COC(=O)/C=C/c1c(C)nn(C2CCS(=O)(=O)C2)c1Cl (stereo not drawn)	–	–	–	–	–	–
O=C(NCCN1CCN(c2ccccc2Cl)CC1)Nc1ccccc1	·	?	–	–	–	–
